In PubChem BioAssay AID1159580 (chemical genetic matrix, 2015):
Values joined by “and” are separate entries in the source; they are usually repeats but may differ in a detail not shown here. Equal values may be shown once. Among all 5,500 compounds or so, about 2,000 (36%) were called active. Inconclusive results (about 18%) are left out. Cut-off read from the data, not from the text of the source: active = normalized growth mostly below about 0.91 (no sharp cut-off); inconclusive = no clear call, values can overlap the other calls; inactive = mostly above about 0.92. The list shows a part of the results.

Assay: chemical genetic growth profiling, strain panel (AID 1159580);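 note: tested at 20 µM; growth read once vehicle control cultures reached saturation at 30 °C; 1 = growth at the plate median or of vehicle wells; lower values mean less growth of the strain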
Conditions: growth OD

Measured: normalized growth

CCCN(CCC)C(=O)C(CCC(=O)O)NC(=O)c1ccccc1 (stereo unspecified)
inactive: S. cerevisiae deletion strains, locus YJR075W, strain HOC1, active compounds read low 0.988 | S. cerevisiae deletion strains, locus YKL009W, strain mrt4, active compounds read low 1.02 | S. cerevisiae deletion strains, locus YKL068W, active compounds read low 0.975 | S. cerevisiae deletion strains, locus YKL085W, strain MDH1 (second series), active compounds read low 0.987 | S. cerevisiae deletion strains, locus YKL085W, strain MDH1, active compounds read low 0.987 | S. cerevisiae deletion strains, locus YKL160W, strain elf1, active compounds read low 1.01 | S. cerevisiae deletion strains, locus YKL190W, strain CNB1, active compounds read low 0.988 | S. cerevisiae deletion strains, locus YKR001C, strain vps1, active compounds read low 0.995 | S. cerevisiae deletion strains, locus YKR026C, strain gcn3, active compounds read low 0.974 | S. cerevisiae deletion strains, locus YKR091W, strain srl3, active compounds read low 0.985 | S. cerevisiae deletion strains, locus YLL001W, strain dnm1, active compounds read low 0.973 | S. cerevisiae deletion strains, locus YLL026W, active compounds read low 0.993 | S. cerevisiae deletion strains, locus YLL041C, strain sdh2, active compounds read low 0.982 | S. cerevisiae deletion strains, locus YLR027C, strain aat2, active compounds read low 0.982 | S. cerevisiae deletion strains, locus YLR039C, strain RIC1, active compounds read low 0.987 | S. cerevisiae deletion strains, locus YLR058C, strain SHM2, active compounds read low 0.997 | S. cerevisiae deletion strains, locus YLR102C, strain apc9, active compounds read low 0.986 | S. cerevisiae deletion strains, locus YLR113W, strain HOG1, active compounds read low 0.96 | S. cerevisiae deletion strains, locus YLR221C, strain rsa3, active compounds read low 0.988 | S. cerevisiae deletion strains, locus YLR258W, strain gsy2, active compounds read low 0.973 | S. cerevisiae deletion strains, locus YLR262C, strain YPT6 (second series), active compounds read low 0.968 | S. cerevisiae deletion strains, locus YLR262C, strain YPT6, active compounds read low 0.998 | S. cerevisiae deletion strains, locus YLR268W, strain sec22, active compounds read low 0.955 | S. cerevisiae deletion strains, locus YLR320W, strain mms22, active compounds read low 0.987 | S. cerevisiae deletion strains, locus YLR330W, strain CHS5, active compounds read low 0.995 | S. cerevisiae deletion strains, locus YLR342W, strain FKS1 (second series), active compounds read low 1.08 | S. cerevisiae deletion strains, locus YLR342W, strain FKS1, active compounds read low 0.989 | S. cerevisiae deletion strains, locus YLR357W, strain rsc2, active compounds read low 0.964 | S. cerevisiae deletion strains, locus YLR370C, strain arc18, active compounds read low 0.984 | S. cerevisiae deletion strains, locus YLR371W, strain rom2, active compounds read low 0.986 | S. cerevisiae deletion strains, locus YLR384C, strain iki3, active compounds read low 0.982 | S. cerevisiae deletion strains, locus YLR418C, strain cdc73, active compounds read low 1 | S. cerevisiae deletion strains, locus YML016C, strain PPZ1, active compounds read low 1.01 | S. cerevisiae deletion strains, locus YML032C, strain rad52, active compounds read low 0.982 | S. cerevisiae deletion strains, locus YML120C, strain ndi1, active compounds read low 0.988 | S. cerevisiae deletion strains, locus YML124C, strain tub3, active compounds read low 0.988 | S. cerevisiae deletion strains, locus YMR058W, strain fet3, active compounds read low 0.983 | S. cerevisiae deletion strains, locus YMR078C, strain ctf18, active compounds read low 0.985 | S. cerevisiae deletion strains, locus YMR125W, strain sto1, active compounds read low 0.975 | S. cerevisiae deletion strains, locus YMR129W, active compounds read low 1 | S. cerevisiae deletion strains, locus YMR205C, strain PFK2, active compounds read low 0.992 | S. cerevisiae deletion strains, locus YMR223W, strain ubp8, active compounds read low 1.02 | S. cerevisiae deletion strains, locus YMR231W, strain pep5, active compounds read low 0.976 | S. cerevisiae deletion strains, locus YMR263W, strain SAP30, active compounds read low 0.99 and 1.01 | S. cerevisiae deletion strains, locus YMR307W, strain GAS1, active compounds read low 1.06 and 0.989 | S. cerevisiae deletion strains, locus YNL067W, strain RPL9B, active compounds read low 0.982 | S. cerevisiae deletion strains, locus YNL071W, strain lat1, active compounds read low 1 | S. cerevisiae deletion strains, locus YNL128W, strain TEP1, active compounds read low 0.983 | S. cerevisiae deletion strains, locus YNL153C, strain GIM3, active compounds read low 1 and 1.01 | S. cerevisiae deletion strains, locus YNL175C, strain NOP13, active compounds read low 1.01 | S. cerevisiae deletion strains, locus YNL183C, strain NPR1, active compounds read low 0.933 | S. cerevisiae deletion strains, locus YNL197C, strain WHI3, active compounds read low 1.08 | S. cerevisiae deletion strains, locus YNL209W, strain ssb2, active compounds read low 0.979 | S. cerevisiae deletion strains, locus YNL224C, strain SQS1, active compounds read low 1 | S. cerevisiae deletion strains, locus YNL233W, strain BNI4, active compounds read low 0.989 | S. cerevisiae deletion strains, locus YNL248C, strain rpa49, active compounds read low 0.948 | S. cerevisiae deletion strains, locus YNL250W, strain rad50, active compounds read low 0.982 | S. cerevisiae deletion strains, locus YNL271C, strain bni1, active compounds read low 0.988 | S. cerevisiae deletion strains, locus YNL298W, strain CLA4, active compounds read low 0.998 | S. cerevisiae deletion strains, locus YNL307C, strain MCK1, active compounds read low 0.996 | S. cerevisiae deletion strains, locus YNL322C, strain KRE1 (second series), active compounds read low 0.99 | S. cerevisiae deletion strains, locus YNL322C, strain KRE1, active compounds read low 0.982 and 1.01 | S. cerevisiae deletion strains, locus YNR049C, strain mso1, active compounds read low 0.968 | S. cerevisiae deletion strains, locus YNR052C, strain pop2, active compounds read low 0.991 | S. cerevisiae deletion strains, locus YOL006C, strain TOP1, active compounds read low 0.957 | S. cerevisiae deletion strains, locus YOL012C, strain htz1 1.01 | S. cerevisiae deletion strains, locus YOL147C, strain pex11, active compounds read low 0.995 | S. cerevisiae deletion strains, locus YOR001W, strain rrp6, active compounds read low 0.984 | S. cerevisiae deletion strains, locus YOR061W, strain CKA2, active compounds read low 1.01 | S. cerevisiae deletion strains, locus YOR069W, strain VPS5, active compounds read low 0.997 | S. cerevisiae deletion strains, locus YOR070C, strain gyp1, active compounds read low 0.99 | S. cerevisiae deletion strains, locus YOR080W, strain dia2, active compounds read low 0.969 | S. cerevisiae deletion strains, locus YOR083W, strain WHI5 (second series), active compounds read low 1.01 | S. cerevisiae deletion strains, locus YOR083W, strain WHI5, active compounds read low 0.98 | S. cerevisiae deletion strains, locus YOR106W, strain vam3, active compounds read low 0.975 | S. cerevisiae deletion strains, locus YOR136W, strain idh2, active compounds read low 0.989 | S. cerevisiae deletion strains, locus YOR144C, strain elg1, active compounds read low 0.977 | S. cerevisiae deletion strains, locus YOR184W, strain ser1, active compounds read low 0.993 | S. cerevisiae deletion strains, locus YOR231W, strain MKK1, active compounds read low 0.978 | S. cerevisiae deletion strains, locus YOR265W, strain rbl2, active compounds read low 0.987 | S. cerevisiae deletion strains, locus YOR270C, strain vph1, active compounds read low 0.919 | S. cerevisiae deletion strains, locus YOR290C, strain snf2, active compounds read low 0.988 | S. cerevisiae deletion strains, locus YOR316C, strain cot1, active compounds read low 0.977 | S. cerevisiae deletion strains, locus YPL051W, strain arl3, active compounds read low 0.987 | S. cerevisiae deletion strains, locus YPL055C, strain LGE1, active compounds read low 0.99 and 1.01 | S. cerevisiae deletion strains, locus YPL078C, strain atp4, active compounds read low 0.992 | S. cerevisiae deletion strains, locus YPL106C, strain sse1, active compounds read low 0.955 | S. cerevisiae deletion strains, locus YPL240C, strain hsp82, active compounds read low 0.986 | S. cerevisiae deletion strains, locus YPL241C, strain CIN2, active compounds read low 1 | S. cerevisiae deletion strains, locus YPL256C, strain CLN2, active compounds read low 0.965 | S. cerevisiae deletion strains, locus YPR119W, strain clb2, active compounds read low 0.989 | S. cerevisiae deletion strains, locus YPR141C, strain kar3, active compounds read low 0.984 | S. cerevisiae deletion strains, locus YPR163C, strain tif3, active compounds read low 0.977 | S. cerevisiae deletion strains, locus YPR167C, strain met16, active compounds read low 0.983 | S. cerevisiae deletion strains, strain wtn01, active compounds read low 0.987 | S. cerevisiae strains, strain wild type, active compounds read low 1
